About 85 (1%) of roughly 5,700 compounds were called active. Rule as the data show it: active = p53-positive nuclei above about 36% (passing the limit was not always enough); inactive = the rest. Shown is part of a subset that was picked to be rich in actives.
Tests used:
[1] = nuclear p53 accumulation, HPV+ cells – imaging, p53-positive nuclei imaging, 24 h, 48 h (AID 1508601); conditions: 24/48 h
[2] = target: Cellular tumor antigen p53 (Homo sapiens) (UniProt P04637); test: as above; conditions: 24/48 h, stronger effect = higher value
Cellular tumor antigen p53 (Homo sapiens), sequence (P04637 whole entry, looked up): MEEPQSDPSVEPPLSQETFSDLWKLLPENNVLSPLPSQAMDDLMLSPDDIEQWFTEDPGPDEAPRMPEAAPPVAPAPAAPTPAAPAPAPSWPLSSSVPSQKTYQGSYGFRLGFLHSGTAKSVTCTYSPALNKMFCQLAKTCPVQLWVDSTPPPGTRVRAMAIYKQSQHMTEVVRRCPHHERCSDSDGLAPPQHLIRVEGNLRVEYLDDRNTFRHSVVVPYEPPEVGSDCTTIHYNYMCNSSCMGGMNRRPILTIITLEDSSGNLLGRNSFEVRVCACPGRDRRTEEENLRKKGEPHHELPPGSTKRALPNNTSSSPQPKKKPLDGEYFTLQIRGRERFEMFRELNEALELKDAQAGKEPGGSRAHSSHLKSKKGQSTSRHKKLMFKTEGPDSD

[3] = measured here: cell number at 24 h, Library stock concentration: 10 mM
[4] = measured here: cell number at 48 h, Library stock concentration: 10 mM
[5] = Library stock concentration: 10 mM
[6] = measured here: p53 positive nuclei at 24 h, Library stock concentration: 10 mM
[7] = measured here: cell number at 24 h, concentration not given here
[8] = measured here: cell number at 48 h, concentration not given here
[9] = measured here: p53 positive nuclei at 24 h, concentration not given here
[10] = measured here: cell number at 24 h, Library stock concentration: 3.33 mM
[11] = measured here: cell number at 48 h, Library stock concentration: 3.33 mM
[12] = Library stock concentration: 3.33 mM
[13] = measured here: p53 positive nuclei at 24 h, Library stock concentration: 3.33 mM

**Q.** What does the source list for `O=C(O)c1ccccc1SC1=NS(=O)(=O)c2ccccc21`?
**A.** nuclei count, normalised ([1]; measured here: cell number at 24 h, Library stock concentration: 500 nM): 117%; nuclei count, normalised ([1]; measured here: cell number at 24 h, Library stock concentration: 1.5 uM): 119%; nuclei count, normalised ([1]; measured here: cell number at 24 h, Library stock concentration: 4.6 uM): 119%; nuclei count, normalised ([1]; measured here: cell number at 24 h, Library stock concentration: 13.7 uM): 120%; nuclei count, normalised ([1]; measured here: cell number at 24 h, Library stock concentration: 41 uM): 125%; nuclei count, normalised ([1]; measured here: cell number at 24 h, Library stock concentration: 123 uM): 126%; nuclei count, normalised ([1]; measured here: cell number at 24 h, Library stock concentration: 370 uM): 125%; nuclei count, normalised ([1]; measured here: cell number at 24 h, Library stock concentration: 1.111 mM): 119%; nuclei count, normalised ([1]; measured here: cell number at 24 h, Library stock concentration: 3.333 mM): 120%; nuclei count, normalised [1, 3]: 112%; nuclei count, normalised ([1]; measured here: cell number at 48 h, Library stock concentration: 500 nM): 123%; nuclei count, normalised ([1]; measured here: cell number at 48 h, Library stock concentration: 1.5 uM): 121%; nuclei count, normalised ([1]; measured here: cell number at 48 h, Library stock concentration: 4.6 uM): 126%; nuclei count, normalised ([1]; measured here: cell number at 48 h, Library stock concentration: 13.7 uM): 116%; nuclei count, normalised ([1]; measured here: cell number at 48 h, Library stock concentration: 41 uM): 127%; nuclei count, normalised ([1]; measured here: cell number at 48 h, Library stock concentration: 123 uM): 121%; nuclei count, normalised ([1]; measured here: cell number at 48 h, Library stock concentration: 370 uM): 120%; nuclei count, normalised ([1]; measured here: cell number at 48 h, Library stock concentration: 1.111 mM): 117%; nuclei count, normalised ([1]; measured here: cell number at 48 h, Library stock concentration: 3.333 mM): 122%; nuclei count, normalised [1, 4]: 111%; p53-positive nuclei, normalised ([2]; Library stock concentration: 500 nM): -0.176% (inactive); p53-positive nuclei, normalised ([2]; Library stock concentration: 1.5 uM): 0.0563% (inactive); p53-positive nuclei, normalised ([2]; Library stock concentration: 4.6 uM): -0.0688% (inactive); p53-positive nuclei, normalised ([2]; Library stock concentration: 13.7 uM): 0.0271% (inactive); p53-positive nuclei, normalised ([2]; Library stock concentration: 41 uM): -0.248% (inactive); p53-positive nuclei, normalised ([2]; Library stock concentration: 123 uM): -0.212% (inactive); p53-positive nuclei, normalised ([2]; Library stock concentration: 370 uM): 0.0436% (inactive); p53-positive nuclei, normalised ([2]; Library stock concentration: 1.111 mM): 0.133% (inactive); p53-positive nuclei, normalised ([2]; Library stock concentration: 3.333 mM): -0.102% (inactive); p53-positive nuclei, normalised [2, 5]: 0.0746% (inactive); p53-positive nuclei, normalised ([2]; measured here: p53 positive nuclei at 24 h, Library stock concentration: 500 nM): -0.148%; p53-positive nuclei, normalised ([2]; measured here: p53 positive nuclei at 24 h, Library stock concentration: 1.5 uM): -0.0949%; p53-positive nuclei, normalised ([2]; measured here: p53 positive nuclei at 24 h, Library stock concentration: 4.6 uM): -0.0339%; p53-positive nuclei, normalised ([2]; measured here: p53 positive nuclei at 24 h, Library stock concentration: 13.7 uM): -0.0316%; p53-positive nuclei, normalised ([2]; measured here: p53 positive nuclei at 24 h, Library stock concentration: 41 uM): -0.148%; p53-positive nuclei, normalised ([2]; measured here: p53 positive nuclei at 24 h, Library stock concentration: 123 uM): -0.148%; p53-positive nuclei, normalised ([2]; measured here: p53 positive nuclei at 24 h, Library stock concentration: 370 uM): -0.0409%; p53-positive nuclei, normalised ([2]; measured here: p53 positive nuclei at 24 h, Library stock concentration: 1.111 mM): -0.0917%; p53-positive nuclei, normalised ([2]; measured here: p53 positive nuclei at 24 h, Library stock concentration: 3.333 mM): -0.0904%; p53-positive nuclei, normalised [2, 6]: -0.0218%

**Q.** Which nuclei count, normalised [1, 7] does the source give for `O=C(CCn1cnnn1)N1CCc2[nH]nc(-c3ccc4c(c3)OCO4)c2C1` here?
**A.** The nuclei count, normalised was 107%.

**Q.** And the nuclei count, normalised [1, 8]?
**A.** Its nuclei count, normalised is 111%.

**Q.** And the p53-positive nuclei, normalised ([2]; concentration not given here)?
**A.** Its p53-positive nuclei, normalised is 0.266% (inactive).

**Q.** And the p53-positive nuclei, normalised [2, 9]?
**A.** The p53-positive nuclei, normalised was 0.111%.

**Q.** Which results are given for `Cc1ccc([N+](=O)[O-])cc1S(=O)(=O)N(C)N=Cc1cnc2ccc(Br)cn12`?
**A.** nuclei count, normalised [1, 10]: 17.7%; nuclei count, normalised [1, 11]: 14.7%; p53-positive nuclei, normalised [2, 12]: 14.4% (inactive); p53-positive nuclei, normalised [2, 13]: 4.1%

**Q.** Which results are given for `CCc1c2c(nc3ccc(OC(=O)N4CCC(N5CCCCC5)CC4)cc13)-c1cc3c(c(=O)n1C2)COC(=O)[C@@]3(O)CC`?
**A.** nuclei count, normalised [1, 10]: 44.3%; nuclei count, normalised [1, 11]: 30.6%; p53-positive nuclei, normalised [2, 12]: -0.157% (inactive); p53-positive nuclei, normalised [2, 13]: -0.474%

**Q.** Which results are given for `CN(C)CCCn1cc(C2=C(c3c[nH]c4ccccc34)C(=O)NC2=O)c2ccccc21`?
**A.** nuclei count, normalised [1, 10]: 108%; nuclei count, normalised [1, 11]: 105%; p53-positive nuclei, normalised [2, 12]: 0.0456% (inactive); p53-positive nuclei, normalised [2, 13]: -0.293%

**Q.** What does the source list for `Cn1cc(C2=C(c3cn(CCCN)c4ccccc34)C(=O)NC2=O)c2ccccc21`?
**A.** nuclei count, normalised [1, 7]: 114%; nuclei count, normalised [1, 8]: 106%; p53-positive nuclei, normalised ([2]; concentration not given here): 0.117% (inactive); p53-positive nuclei, normalised [2, 9]: 0.12%

**Q.** For `Cn1cc(C2=C(c3cn(CCCSC(=N)N)c4ccccc34)C(=O)NC2=O)c2ccccc21`, which nuclei count, normalised ([1]; measured here: cell number at 24 h, Library stock concentration: 80 uM) is on record?
**A.** The nuclei count, normalised was 108%.

**Q.** What about the nuclei count, normalised ([1]; measured here: cell number at 24 h, Library stock concentration: 400 uM) of the same compound?
**A.** The nuclei count, normalised was 104%.

**Q.** What about the nuclei count, normalised ([1]; measured here: cell number at 24 h, Library stock concentration: 2 mM) of the same compound?
**A.** Its nuclei count, normalised is 97.9%.

**Q.** What about the nuclei count, normalised [1, 10] of the same compound?
**A.** Its nuclei count, normalised is 68.3%.

**Q.** What about the nuclei count, normalised [1, 3] of the same compound?
**A.** The nuclei count, normalised was 38.8%.

**Q.** And the nuclei count, normalised [1, 7]?
**A.** The nuclei count, normalised was 102%.

**Q.** And the nuclei count, normalised ([1]; measured here: cell number at 48 h, Library stock concentration: 80 uM)?
**A.** The nuclei count, normalised was 114%.

**Q.** And the nuclei count, normalised ([1]; measured here: cell number at 48 h, Library stock concentration: 400 uM)?
**A.** Its nuclei count, normalised is 111%.

**Q.** And the nuclei count, normalised ([1]; measured here: cell number at 48 h, Library stock concentration: 2 mM)?
**A.** Its nuclei count, normalised is 98.9%.

**Q.** And the nuclei count, normalised [1, 11]?
**A.** Its nuclei count, normalised is 63.6%.

**Q.** And the nuclei count, normalised [1, 4]?
**A.** Its nuclei count, normalised is 29%.

**Q.** And the nuclei count, normalised [1, 8]?
**A.** The nuclei count, normalised was 104%.

**Q.** And the p53-positive nuclei, normalised ([2]; Library stock concentration: 80 uM)?
**A.** Its p53-positive nuclei, normalised is 0.143% (inactive).

**Q.** And the p53-positive nuclei, normalised ([2]; Library stock concentration: 400 uM)?
**A.** The p53-positive nuclei, normalised was -0.08% (inactive).

**Q.** What about the p53-positive nuclei, normalised ([2]; Library stock concentration: 2 mM) of the same compound?
**A.** Its p53-positive nuclei, normalised is 3.66% (inactive).

**Q.** And the p53-positive nuclei, normalised [2, 12]?
**A.** Its p53-positive nuclei, normalised is 23.8% (inactive).

**Q.** And the p53-positive nuclei, normalised [2, 5]?
**A.** Its p53-positive nuclei, normalised is 70.5% (active).

**Q.** And the p53-positive nuclei, normalised ([2]; concentration not given here)?
**A.** The p53-positive nuclei, normalised was 0.319% (inactive).

**Q.** What about the p53-positive nuclei, normalised ([2]; measured here: p53 positive nuclei at 24 h, Library stock concentration: 80 uM) of the same compound?
**A.** Its p53-positive nuclei, normalised is -0.111%.

**Q.** What about the p53-positive nuclei, normalised ([2]; measured here: p53 positive nuclei at 24 h, Library stock concentration: 400 uM) of the same compound?
**A.** The p53-positive nuclei, normalised was -0.0611%.

**Q.** And the p53-positive nuclei, normalised ([2]; measured here: p53 positive nuclei at 24 h, Library stock concentration: 2 mM)?
**A.** The p53-positive nuclei, normalised was 3.9%.

**Q.** And the p53-positive nuclei, normalised [2, 13]?
**A.** The p53-positive nuclei, normalised was 33.8%.

**Q.** What about the p53-positive nuclei, normalised [2, 6] of the same compound?
**A.** The p53-positive nuclei, normalised was 47.3%.

**Q.** What about the p53-positive nuclei, normalised [2, 9] of the same compound?
**A.** The p53-positive nuclei, normalised was 0.487%.

**Q.** With `Cc1nsc(NC(=O)NCCC2CCCCCC2)n1` as the compound, how does the nuclei count, normalised [1, 7] read?
**A.** Its nuclei count, normalised is 106%.

**Q.** What about the nuclei count, normalised [1, 8] of the same compound?
**A.** Its nuclei count, normalised is 112%.

**Q.** And the p53-positive nuclei, normalised ([2]; concentration not given here)?
**A.** Its p53-positive nuclei, normalised is -0.14% (inactive).

**Q.** What about the p53-positive nuclei, normalised [2, 9] of the same compound?
**A.** Its p53-positive nuclei, normalised is -0.0933%.

**Q.** With `CC1(C)OC2C[C@H]3[C@@H]4CCC5=CC(=O)CC[C@]5(C)[C@]4(F)C(O)C[C@]3(C)[C@@]2(C(=O)CCl)O1` (stereo partly specified) as the compound, how does the nuclei count, normalised [1, 10] read?
**A.** Its nuclei count, normalised is 80.9%.

**Q.** What about the nuclei count, normalised [1, 11] of the same compound?
**A.** Its nuclei count, normalised is 80.1%.

**Q.** And the p53-positive nuclei, normalised [2, 12]?
**A.** The p53-positive nuclei, normalised was -0.151% (inactive).

**Q.** And the p53-positive nuclei, normalised [2, 13]?
**A.** The p53-positive nuclei, normalised was -0.267%.

**Q.** With `O=C1O[C@H](C(O)CO)C(O)C1O` (stereo partly specified) as the compound, how does the nuclei count, normalised [1, 10] read?
**A.** The nuclei count, normalised was 110%.

**Q.** And the nuclei count, normalised [1, 11]?
**A.** The nuclei count, normalised was 103%.

**Q.** What about the p53-positive nuclei, normalised [2, 12] of the same compound?
**A.** The p53-positive nuclei, normalised was -0.204% (inactive).

**Q.** And the p53-positive nuclei, normalised [2, 13]?
**A.** Its p53-positive nuclei, normalised is -0.283%.
